# Test results taken from PubChem BioAssay AID2615 (Southern Research Specialized Biocontainment Screening …, 2010).
# Active and inactive are the calls of the source. The rule behind the calls is not given here.
# Test: antiviral efficacy and BSC cell toxicity – BSC cells, SV40 T antigen inhibitor project, confirmation (AID 2615)
# Details: BSC cells SV40 infection, CPE inhibition; viability, at 100 µM, stronger effect = lower value
smiles,measurement,value
COc1ccc(CC2NCCc3cc(OC)c(OC)cc32)cc1OC (configuration not stated),outcome,inactive
same,viability,201%
